Test results as given in PubChem BioAssay AID485297 (National Center for Advancing Translational Sciences (NCATS), 2010).
About 9,100 (2.8%) of roughly 320,000 compounds were called active. About 3% were inconclusive and are not listed. The entries come from a sample that favours actives as a whole. Values without a mark were called inactive. Calls follow the shape of the dose curve; as a rule, active = well fitted activation curve with a large enough effect; inconclusive = small, poorly fitted or top-dose-only effect; inactive = no such curve, though single readings can be large or run the other way.
Potency is read from the fitted curve at half-maximal effect.

Experiment: qHTS Assay for Rab9 Promoter Activators; also: nearly all actives have a fitted effect of over 60% in size; as to activation, negative = inhibition: % of control where 0% means no effect
Conditions: Huh7 Rab9 promoter-luciferase reporter, luminescence, 24 h; series mostly up to 9.22 µM; activation, negative = inhibition: at the top concentration
In short: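 Rab9 promoter-driven luciferase in stably transfected Huh7 cells; 1500 cells/well rested 2 h, exposed to compound in DMSO for 24 h at 37 °C, 5% CO2. Luminescence read 10 min after adding luciferase reagent at ambient temperature.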
For `O=C(COC(=O)c1ccccc1Br)Nc1nnc(-c2ccccc2)o1`, the “activation, negative = inhibition” value was 1.02%.
For `COC(=O)c1ccc(/C=N\n2c(C)nnc2C)cc1`, the “activation, negative = inhibition” value was -5.25%.
In the case of `O=C(Nc1ccccc1)c1ccc2c(c1)OCO2`, the Potency is reported as 2510 nM (active).
In the case of `O=C(CCNS(=O)(=O)c1ccc(Br)cc1)NCC1CCCO1` (stereo unspecified), the “activation, negative = inhibition” value is reported as 1.91%.
For `CC(C)Cc1nnc(NC(=O)CCNC(=O)c2ccccc2Cl)s1`, the “activation, negative = inhibition” value was 0.551%.
For `CCOc1ccccc1/C=N/Nc1nc2ccccc2o1`, the “activation, negative = inhibition” value was 23.1%.
For `CCOC(=O)c1cc2ccccc2n1CC(=O)c1ccccc1`, the “activation, negative = inhibition” value was 0.055%.
In the case of `CC1CCCC(C)N1/N=C/c1ccccc1OC(F)F` (stereo unspecified), the “activation, negative = inhibition” value is reported as -0.13%.
In the case of `N=c1c2c(-c3ccccc3)c(-c3ccccc3)n(Cc3ccccc3)c2ncn1CCCO`, the “activation, negative = inhibition” value is reported as -18.6%.
With `Cc1noc(C)c1/C=N/Nc1ccc2ccccc2n1` the Potency was 708 nM (active).
For `C/C(=N\NC(=O)c1nc(C)cc(C)n1)c1ccccc1`, the Potency was 1780 nM (active).
With `COc1ccccc1C(=O)NC(CCSC)C(=O)N1CCN(C(C)=O)CC1` (stereo unspecified) the “activation, negative = inhibition” value was -1.78%.
For `O=[N+]([O-])c1ccc(NC(=S)N2CCN(c3ccccn3)CC2)cc1`, the “activation, negative = inhibition” value was -1.53%.
With `CC(C)c1ccc(/C=C/C(=O)NNC(=O)c2cccnc2)cc1` the “activation, negative = inhibition” value was -7.13%.
For `Cc1cccc(/C(N)=N/OC(=O)c2ccccc2Cl)c1`, the Potency was 891 nM (active).
For `Cc1c(NS(=O)(=O)c2cc(C(=O)NCCc3ccc(F)cc3)cc(Cl)c2Cl)c(=O)n(-c2ccccc2)n1C`, the “activation, negative = inhibition” value was -2.31%.
With `O=C(NCCCN1CCOCC1)c1cc2c(s1)CCC2` the “activation, negative = inhibition” value was 1.38%.
For `Cc1ccc(Nc2nnc(SC(C)C(=O)NC3CC3)s2)cc1` (stereo unspecified), the “activation, negative = inhibition” value was 7.4%.
For `O=C(CCc1nc(-c2ccccc2)no1)Nc1cccc(C(=O)NC2CC2)c1`, the “activation, negative = inhibition” value was 1.08%.
For `CSc1ccccc1-c1nnc(-c2ccc(Cl)cc2)o1`, the Potency was 3980 nM (active).
In the case of `Cc1ccc(-c2noc(CSc3nnc(-c4cccs4)n3C)n2)cc1`, the “activation, negative = inhibition” value is reported as 5.25%.
In the case of `Oc1c(Br)cccc1/C=N/Nc1c(F)c(F)c(F)c(F)c1F`, the “activation, negative = inhibition” value is reported as -1.3%.
For `Cc1c(C(=O)Nc2cccc(-c3nnc4n3CCCCC4)c2)oc2ccccc12`, the “activation, negative = inhibition” value was 0.216%.
For `COc1cccc(/C=C/C(=O)Nc2ccc3c(c2)OCCO3)c1`, the Potency was 1260 nM (active).
In the case of `COC(=O)c1ccc(NCC(=O)c2ccccc2)cc1`, the Potency is reported as 1780 nM (active).
In the case of `O=C(NNC(=O)c1ccco1)Nc1ccccc1`, the “activation, negative = inhibition” value is reported as 0.351%.
For `O=C(CNC(=O)c1cc2c(s1)CCC2)Nc1ccccc1Br`, the “activation, negative = inhibition” value was 0.482%.
For `CCOc1ccc(/C=N/Nc2nncc(-c3ccccc3)n2)cc1OC`, the “activation, negative = inhibition” value was 15.1%.
In the case of `CCC(=O)c1c[nH]c(C(=O)NCC2CCCO2)c1` (stereo unspecified), the “activation, negative = inhibition” value is reported as -4.9%.
For `COc1ccc(-c2cc(C(=O)NCCCN3CCOCC3)no2)cc1`, the “activation, negative = inhibition” value was -0.694%.
With `O=C(COC(=O)C1(c2ccc(F)cc2)CCCC1)N1CCNC1=O` the “activation, negative = inhibition” value was -3.66%.
In the case of `O=C(Nc1ccccc1Cl)O/N=C(/c1ccccc1)c1ccccn1`, the “activation, negative = inhibition” value is reported as 9.2%.
With `CC(=O)Nc1ccc(C(=O)Nc2nc(-c3cc(C)n(Cc4ccccc4)c3C)cs2)cc1` the “activation, negative = inhibition” value was -1.86%.
In the case of `O=C(CCNC(=O)c1ccc(Cl)cc1)NC1CCCc2ccccc21` (stereo unspecified), the “activation, negative = inhibition” value is reported as 5.31%.
For `CCOC(=O)c1c(NC(=O)CN2C(=O)NC3(CCC(C)CC3)C2=O)sc(C)c1CC` (stereo unspecified), the “activation, negative = inhibition” value was -3.16%.
With `CC(C)(C)c1csc(NC2=NS(=O)(=O)c3ccccc32)n1` the Potency was 1260 nM (active).
With `CCC1(CC)NC(=O)N(CC(=O)OCC(=O)c2cc(C)c(C)cc2C)C1=O` the “activation, negative = inhibition” value was -6.43%.
With `O=C(Cn1ncc(N2CCCC2)c(Br)c1=O)c1ccc(Cl)cc1` the Potency was 1410 nM (active).
In the case of `Cc1nc(SCC(=O)NC2CCCCC2C)c(C#N)c(C)c1C` (stereo unspecified), the “activation, negative = inhibition” value is reported as 0.0606%.
For `COc1ccc(/C=C(\C#N)C(=O)NCCCn2ccnc2)cc1`, the “activation, negative = inhibition” value was -7.01%.
In the case of `COc1ccc(Nc2nc(-c3ccccc3)cs2)cc1`, the Potency is reported as 2510 nM (active).
With `CC1CCCN(C(=O)CN2C(=O)c3ccccc3S2(=O)=O)C1` (stereo unspecified) the Potency was 2820 nM (active).
With `O=C(O)/C(=C/c1cccnc1)NC(=O)c1ccccc1` the “activation, negative = inhibition” value was 2.06%.
For `Cc1cc(NC(=O)CSc2nc(C(C)C)nc3sc4c(c23)CCC(C)C4)no1` (stereo unspecified), the “activation, negative = inhibition” value was -1.16%.
For `Cc1ccc(N/N=C2\COC(C)(C)CC2=O)cc1`, the Potency was 3160 nM (active).
With `CCN(CC(=O)Nc1ccccc1OC)C(=O)CC1CC2CCC1C2` (stereo unspecified) the “activation, negative = inhibition” value was -5.8%.
For `COC(=O)c1ccc(C(=O)NC2CC(C)(C)Cc3c2cnn3-c2ccc(F)cc2)nc1` (stereo unspecified), the “activation, negative = inhibition” value was 0.0943%.
For `Cc1ccc(S(=O)(=O)c2nc(NCCCn3ccnc3)sc2Cl)cc1`, the “activation, negative = inhibition” value was -4.01%.
In the case of `CC(C)CN(C(=O)c1cccc(S(=O)(=O)N2CCCCC2)c1)C1CCS(=O)(=O)C1` (stereo unspecified), the “activation, negative = inhibition” value is reported as -0.844%.
In the case of `O=C(NCCc1ccccn1)c1nc(Cn2cc([N+](=O)[O-])cn2)no1`, the “activation, negative = inhibition” value is reported as -0.126%.
For `CN(C)C(=O)c1ccc(NC(=O)COC(=O)c2cc3c(s2)CCCCC3)cc1`, the “activation, negative = inhibition” value was 2.12%.
With `O=C(Nc1ccc(C2CC2(Cl)Cl)cc1)c1cccc([N+](=O)[O-])c1` (stereo unspecified) the Potency was 3980 nM (active).
In the case of `CC(=O)c1ccc(NC(=O)c2sc3nc4n(c(=O)c3c2C)CCCCC4)cc1`, the “activation, negative = inhibition” value is reported as 24.8%.
In the case of `COc1ccc(OCCCC(=O)Nc2cccc(S(=O)(=O)N3CCCCCC3)c2)cc1`, the “activation, negative = inhibition” value is reported as -1.93%.
With `Cc1ccc(S(=O)(=O)N2CC(O)C[C@H]2C(=O)OCC(=O)Nc2ccc(N3CCOCC3)cc2)cc1C` (stereo partly specified) the “activation, negative = inhibition” value was -2.09%.
For `O=C(CNC(=O)c1ccc(F)cc1)c1ccccc1`, the Potency was 794 nM (active).
In the case of `COc1ccc(/C(C)=N/NC(=O)c2ccc3nc[nH]c3c2)cc1`, the “activation, negative = inhibition” value is reported as 0.0511%.
With `COc1ccc(OC)c(-c2csc(NC(=O)COC(=O)C3CC3)n2)c1` the “activation, negative = inhibition” value was -2.55%.
For `Cc1noc(C)c1C(=O)Nc1ccccn1`, the “activation, negative = inhibition” value was -0.886%.
With `O=C(O)C1CCCCC1C(=O)Nc1ccc(Cl)cc1` (stereo unspecified) the “activation, negative = inhibition” value was -0.294%.
For `COc1ccc2c(c1OC)C(=O)OC2Nc1nc(-c2ccccc2)cs1` (stereo unspecified), the “activation, negative = inhibition” value was -18.4%.
With `CCN(CC(=O)Nc1ccc(NC(C)=O)cc1)C(=O)CSC(=S)N1CCCC1` the “activation, negative = inhibition” value was -2.35%.
For `Nc1c(N(CCCO)C(=O)C2CCCC2)c(=O)[nH]c(=O)n1Cc1ccccc1`, the “activation, negative = inhibition” value was 1.33%.
For `COc1cccc(CNC(=O)COC(=O)CN2C(=O)NC3(CCCCC3C)C2=O)c1` (stereo unspecified), the “activation, negative = inhibition” value was 1.12%.
In the case of `C/C(=N\NC(=O)c1cccnc1)c1ccc(-c2ccccc2)cc1`, the “activation, negative = inhibition” value is reported as 1.66%.
With `CCC(=O)NC(=S)Nc1ccc(NC(=O)c2ccco2)c(Cl)c1` the “activation, negative = inhibition” value was 3.12%.
For `O=C(CSc1nc2ccccc2[nH]1)c1cccs1`, the Potency was 2000 nM (active).
For `O=C(NNC(=O)C1CCC1)c1ccccc1`, the “activation, negative = inhibition” value was 0.349%.
In the case of `COC(=O)Cn1cc(C(=O)c2cccs2)c2ccccc21`, the “activation, negative = inhibition” value is reported as -3.45%.
For `COc1ccccc1N1CCN(/N=C/c2ccc(O)cc2O)CC1`, the Potency was 3160 nM (active).
With `COc1ccc2cc(C(=O)O)n(CC(=O)c3ccccc3)c2c1` the “activation, negative = inhibition” value was 1.75%.
`CC(CCc1ccccc1)NC(=O)c1cnc(Cl)c(Cl)c1` (stereo unspecified) showed an activation, negative = inhibition of -1.69% [at 1.84 µM].
For `N#Cc1ccc(C2N=C(c3ccccc3)NO2)cc1` (stereo unspecified), the Potency was 1780 nM (active).
With `CCn1c(=N)n(CC(=O)c2cccc(OC)c2)c2ccccc21` the Potency was 3160 nM (active).
With `COc1ccc(/C=N/S(=O)(=O)c2ccccc2)cc1OC` the “activation, negative = inhibition” value was 0.684%.
With `O=C(Cn1cc(C(=O)c2cccs2)c2ccccc21)NCc1cccs1` the “activation, negative = inhibition” value was 18%.
